# Mdm2 MdmX PPI – disrupts the human Mdm2-MdmX interaction. O15151+Q00987. SaOS-2 split-luciferase Mdm2/MdmX complementation, luminescence. inhibition, % at 8 µM. 330,000 compounds, 3% hits;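 active means inhibition of at least 50% at 8 µM in the primary screen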
# Target sequence (O15151 whole entry, looked up): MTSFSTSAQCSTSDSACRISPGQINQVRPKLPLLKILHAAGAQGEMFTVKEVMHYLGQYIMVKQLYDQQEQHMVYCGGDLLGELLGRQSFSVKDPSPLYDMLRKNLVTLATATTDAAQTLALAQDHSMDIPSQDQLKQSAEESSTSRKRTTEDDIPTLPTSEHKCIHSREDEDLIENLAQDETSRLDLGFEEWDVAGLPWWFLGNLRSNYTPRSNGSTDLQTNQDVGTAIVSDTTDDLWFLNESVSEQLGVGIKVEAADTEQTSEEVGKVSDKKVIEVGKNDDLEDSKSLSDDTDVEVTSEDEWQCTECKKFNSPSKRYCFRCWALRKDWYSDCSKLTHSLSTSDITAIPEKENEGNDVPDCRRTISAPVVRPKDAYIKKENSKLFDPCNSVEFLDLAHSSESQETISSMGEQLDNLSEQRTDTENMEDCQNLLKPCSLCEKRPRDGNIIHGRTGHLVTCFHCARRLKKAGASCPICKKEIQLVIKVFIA
# Target sequence (Q00987 whole entry, looked up): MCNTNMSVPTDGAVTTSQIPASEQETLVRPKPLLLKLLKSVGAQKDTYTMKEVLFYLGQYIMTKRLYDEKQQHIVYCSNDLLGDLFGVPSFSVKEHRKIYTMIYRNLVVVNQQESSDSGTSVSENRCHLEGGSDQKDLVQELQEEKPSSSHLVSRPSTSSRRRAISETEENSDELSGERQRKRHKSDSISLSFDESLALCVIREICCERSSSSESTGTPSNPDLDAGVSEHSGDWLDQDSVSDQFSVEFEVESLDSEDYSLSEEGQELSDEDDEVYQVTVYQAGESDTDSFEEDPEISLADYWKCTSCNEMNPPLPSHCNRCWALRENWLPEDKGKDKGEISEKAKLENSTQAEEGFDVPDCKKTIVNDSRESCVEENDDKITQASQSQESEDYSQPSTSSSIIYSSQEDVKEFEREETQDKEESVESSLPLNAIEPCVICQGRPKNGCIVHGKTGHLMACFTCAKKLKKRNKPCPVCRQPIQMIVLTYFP
# CF NFkB block – inhibitors of cystic fibrosis induced NF-kB; KKLEB NF-kB-GFP reporter, PAF-induced, GFP fluorescence overnight; inhibition, % at 5 µM; 360,000 compounds, 0.86% hits; AID 588850;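 active means at least 50% inhibition at 5 µM, scaled per plate between neutral and stimulator controls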;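 further: PAF is a Pseudomonas aeruginosa culture filtrate used as stimulus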
# HIF-2a block – HIF-2a inhibition. 786-0 RCC cells HIF-2a reporter, luciferase luminescence, overnight. 360,000 compounds, 0.72% hits. inhibition, % at 18.8 µM;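 active means inhibition of the luminescence signal of 40% or more relative to plate controls, in a single-dose primary screen at 18.75 µM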
# KKLEB cytotox – reduces viability of KKLEB cystic fibrosis airway cells. KKLEB CF airway cells viability, ATPlite luminescence, overnight; hits give low values; cells stimulated with P. aeruginosa culture filtrate. activity change (cytotoxicity), % at 5 µM. 360,000 compounds, 0.36% hits. AID 602141;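 active means corrected activity change at or below -50% at 5 µM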
# Peg3 prom inh – reduces Peg3 promoter-driven luciferase expression in HeLa. 360,000 compounds, 1.7% hits. HeLa PEG-Prom luciferase reporter, luminescence, overnight. inhibition, % at 20 µM;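 active means inhibition of at least 50% at 20 µM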
# ABHD5 PLIN5 PPI – ABHD5-PLIN5 protein interaction inhibition | AID 602281 | inhibition, % at 4 µM | 360,000 compounds, 0.78% hits | Split G. princeps luciferase complementation, luminescence, 4 h | Q00G26+Q8WTS1;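 active means inhibition above the mean inhibition across every tested compound plus 3 SD, cut at about 22% in these data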
# CF NFkB inh conf – confirmation of cystic fibrosis induced NF-kB inhibitors; 1,300 compounds, 64% hits; shares compounds with CF NFkB block; KKLEB CF airway cells, PAF-induced NF-kB-GFP fluorescence, overnight; inhibition, % at 5 µM; AID 602472; in the data active means inhibition above about 40%;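 further: stimulus PAF is a Pseudomonas aeruginosa filtrate and not platelet activating factor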
# ABHD5 PLIN5 conf – ABHD5-PLIN5 interaction inhibition, confirmed; inhibition, % at 4 µM; biochemical ABHD5-PLIN5 interaction, luminescence; shares compounds with ABHD5 PLIN5 PPI; 2,200 compounds, 67% hits; in the data active means inhibition above about 23%
# HNF4 split-luc – counter-screen for ABHD5-PLIN5 inhibitors: HNF4 split-luciferase | shares compounds with ABHD5 PLIN5 PPI | HNF4 dimerization, luminescence, biochemical | inhibition, % at 4 µM | 2,200 compounds, 77% hits;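 active means mean inhibition across replicate wells exceeding the computed hit threshold, cut at about 13% in these data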;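 further: light from luciferase halves that rejoin when HNF4 fusion proteins dimerize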
# HIF-2a conf – HIF-2a inhibition, single concentration confirmation; shares compounds with HIF-2a block; AID 651580; inhibition, % at 18.8 µM; 786-0 RCC cells, HIF-2a luciferase reporter luminescence, overnight; 1,800 compounds, 56% hits;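 active means mean inhibition across four replicates of at least 40 percent at the single tested concentration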
# HIF-1a cs – HIF-1a inhibition counter-screen for HIF-2a hits | inhibition, % at 18.8 µM | MiaPaCa-2 HIF-1a luciferase reporter, desferoxamine, overnight | shares compounds with HIF-2a block | 1,800 compounds, 72% hits;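 active means mean inhibition of the reporter signal across four replicates at the single tested dose of 50% or more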
# A number is an active result; – = inactive; · = no result given. The list is not random: actives were taken first. Their share in the collection is about 4.6%.
SMILES,Mdm2 MdmX PPI,CF NFkB block,HIF-2a block,KKLEB cytotox,Peg3 prom inh,ABHD5 PLIN5 PPI,CF NFkB inh conf,ABHD5 PLIN5 conf,HNF4 split-luc,HIF-2a conf,HIF-1a cs
CCOC(=O)/C=C/C(=O)Nc1ccccc1-c1ccccc1NC(=O)/C=C/C(=O)OCC,·,56,55,–,70,–,–,·,·,–,–
COc1ccccc1Cc1c(-c2ccco2)nc2c(C)cc(Br)cn12,·,66,93,–,98,58,–,36,40,·,·
CC(=O)NC(c1cccs1)c1cc([N+](=O)[O-])c2cccnc2c1O (stereo not drawn),·,–,–,–,–,–,·,·,·,·,·
Cc1ccc(NC(=O)CCNC(=O)c2ccco2)cc1Cl,–,–,–,–,–,–,·,·,·,·,·
CC(C)Cn1nc(C(=O)Nc2cccc(C(=O)NC3CC3)c2)c2ccccc2c1=O,–,–,–,–,–,–,·,·,·,·,·
CC1CCN(S(=O)(=O)c2cc3c4c(c2)C(C)C(=O)N4CCC3)CC1 (stereo not drawn),–,–,–,–,–,–,·,·,·,·,·
CCCCNC(=S)NCC(c1ccccc1)c1c[nH]c2ccccc12 (stereo not drawn),–,–,–,–,–,–,·,·,·,·,·
CN(C)CCCN(C(=O)CCOc1ccccc1)c1nc2c(F)cccc2s1,·,85,–,–,50,28,61,–,92,·,·
Cn1c(C(=O)c2ccncc2)cc2ccccc21,–,–,–,–,–,–,·,·,·,·,·
Cc1ccc(-n2nnnc2Sc2ccc(S(=O)(=O)NCCN(C)C)cc2[N+](=O)[O-])cc1,·,91,77,–,100,31,51,–,34,–,106
COc1ccc(S(=O)(=O)N2CCOC2CNC(=O)C(=O)NCCCN2CCOCC2)cc1C (stereo not drawn),–,–,–,–,–,–,·,·,·,·,·
COc1ccc(-c2cnc3c(NC=O)cc(-c4ccc(C(=O)N5CCOCC5)cc4)cn23)cc1OC,·,57,41,–,–,–,63,·,·,45,69
NC(N)=NN=C(c1ccc(F)cc1)c1ccc(C(F)(F)F)cc1,·,72,41,–,99,–,81,·,·,–,86
O=C(/C=C/c1ccc([N+](=O)[O-])cc1)c1ccccc(=O)c1O,·,68,59,–,107,66,–,98,91,91,103
CCN(CCCc1ccccc1)CCCc1ccccc1,–,54,–,–,–,38,–,74,33,·,·
C=C1C(=O)O[C@H]2C[C@H]1[C@@H](OC(C)=O)C/C(C)=C/CC/C(C)=C\CC[C@]2(C)O,·,77,94,–,89,71,65,88,64,96,105
O=C(/C=C/c1ccccc1)NC(=S)Nc1ccc(N2CCOCC2)cc1,–,–,–,–,–,–,·,·,·,·,·
Cc1ccc(S(=O)(=O)N2CC(CO)=CCC2c2ccccc2)cc1 (stereo not drawn),·,·,–,·,·,–,·,·,·,·,·
O=C(Nc1ccncc1)c1c(Cl)cccc1Cl,–,64,41,–,–,–,71,·,·,–,–
CC1Oc2ccc(C#N)cc2N(Cc2cccc(F)c2)C1=O (stereo not drawn),·,–,–,–,–,–,·,·,·,·,·
CC(=O)OCCCNc1cc(Sc2ccc(Cl)cc2)c2nonc2c1[N+](=O)[O-],·,70,79,–,103,–,53,·,·,–,97
O=[N+]([O-])C1C(c2ccccc2)C12c1ccccc1-c1ccccc12 (stereo not drawn),·,68,49,–,53,–,46,·,·,43,–
Cc1ccc(C)c(OCC(=O)Nc2ccc(C(=O)O)cc2NC(=O)COc2cc(C)ccc2C)c1,–,–,–,–,–,–,·,·,·,·,·
COc1ccc(NC(=O)C2Cc3c(-c4cccc(C(C)=O)c4)ccnc3O2)cn1 (stereo not drawn),·,–,–,–,–,–,·,·,·,·,·
Cc1nc([N+](=O)[O-])c(Sc2nc3ccc([N+](=O)[O-])cc3[nH]2)n1Cc1ccccc1,–,70,–,–,–,28,55,45,38,·,·
SMILES,Mdm2 MdmX PPI,CF NFkB block,HIF-2a block,KKLEB cytotox,Peg3 prom inh,ABHD5 PLIN5 PPI,CF NFkB inh conf,ABHD5 PLIN5 conf,HNF4 split-luc,HIF-2a conf,HIF-1a cs
CC(C)(C)c1ccc(C(=O)CC(Sc2ccc(Cl)cc2)C(=O)O)cc1 (stereo not drawn),–,88,–,–,–,85,–,54,97,·,·
CO/N=C/C(NC(=O)c1ccc(C(F)(F)F)cc1)C(=O)OC (stereo not drawn),–,–,–,–,–,–,·,·,·,·,·
CCOC(=O)c1ccc(N2N=C(C)/C(=C/C=C/c3ccco3)C2=O)cc1,–,–,–,–,–,–,·,·,·,·,·
Cc1cccc(/C=C(\c2nc3ccccc3[nH]2)S(=O)(=O)c2ccccc2)c1,·,55,88,–,112,42,–,84,68,92,105
COc1ccc(S(=O)(=O)N2CCCCC2)cc1NC(=O)c1ccc([N+](=O)[O-])o1,–,75,53,–,–,–,–,·,·,–,76
O=C(NNS(=O)(=O)c1ccccc1F)c1ccccc1-n1cccc1,–,–,–,–,–,–,·,·,·,·,·
O=C(O)c1cc(N2CCCCC2)ccn1,·,–,–,–,–,–,·,·,·,·,·
C#CCN(C[C@@H]1[C@@H](OC(=O)NCc2ccco2)[C@@H](OC(=O)NCc2ccco2)Cn2c(=O)ccc(=O)n21)S(=O)(=O)c1ccc(C)cc1,·,66,43,–,95,27,52,41,26,44,107
O=S(=O)(c1ccccc1)N1N=C(c2ccc(Cl)cc2)CC1c1ccco1 (stereo not drawn),–,–,–,–,–,–,·,·,·,·,·
CCc1ccc(C(=O)N2CCN(c3ccc(NC(=O)c4cccnc4)cc3)CC2)cc1,–,–,–,–,–,–,·,·,·,·,·
CC(=O)C1=C(c2cccc([N+](=O)[O-])c2)N(C(C)=O)n2c(C)nnc2S1,–,52,–,–,–,61,–,82,47,·,·
O=C(C#Cc1ccccc1)c1ccccc1,·,99,–,–,100,25,44,78,107,·,·
CN(C)CCCN(C(=O)CCOc1ccccc1)c1nc2ccc(F)cc2s1,·,91,–,–,72,32,69,–,100,·,·
COc1cc(NC(=O)Cn2ncc(Cl)c(Cl)c2=O)c(C)cc1[N+](=O)[O-],·,93,93,–,98,–,100,·,·,98,106

# Screening data from PubChem BioAssay.
